Experimental data reported in PubChem BioAssay (NCI).
Compounds without any hit were thinned out: in the full panel of roughly 83,000, 20% have a hit.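 Testing used 96-well plates and a 48-hour single-concentration exposure. Example: -40 means 40% of the starting cells died.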 Values without a mark were called inactive. Calls of active or inactive are those of the source. The calls were made as follows: active = growth percent below 10; inactive = the rest.

Columns and labels:
Assay in all cases: NCI-60 one-dose screen, 48 h (100 = growth as untreated, 0 = no growth, -100 = all killed)
Conditions in all cases: 10 µM unless noted
[1] = test system: DU-145 prostate
[2] = test system: K-562 leukemia
[3] = test system: MALME-3M melanoma
[4] = test system: RXF 393 renal
[5] = test system: SF-268 CNS
[6] = test system: SF-295 CNS
[7] = test system: SF-539 CNS
[8] = test system: UACC-257 melanoma
[9] = test system: M14 melanoma
[10] = test system: MDA-MB-231 breast

Structure (SMILES)	growth [1]	growth [2]	growth [3] [%]	growth [4] [%]	growth [5]	growth [6]	growth [7]	growth [8]	growth [9]	growth [10]
CCN(C(C)=O)c1ccc([N+](=O)[O-])cc1	110%	107%	101	106	103%	108%	109%	94.9%	113%	–
CC(C)(N)CO[C@H]1C[C@H]2CC[C@@]1(C)C2(C)C	102%	123%	97.1	87.6	91.5%	97.7%	99.4%	97.1%	90%	–
CC(=O)c1cccc(O)c1	105%	103%	–	112	97.1%	101%	98%	99.3%	99.6%	104%
Cn1c(=O)[nH]c2ccccc2c1=O	104%	103%	100	102	107%	94.4%	98.8%	102%	107%	–
CC1CC2C3CCC4=CC(=O)CCC4(C)C3CCC2(C)C1(O)C(=O)CO (stereo unspecified)	130%	98.4%	–	122	121%	124%	107%	114%	111%	108%
NC(=O)NCCO	110%	99.2%	97.4	102	101%	95.6%	103%	97.8%	107%	–
COc1ccc(Br)c(C=O)c1	88.1%	11.6%	66.2	80.1	60.8%	65.7%	30.5%	79.7%	46.1%	–
Clc1cccc(Cl)c1C1CSc2ccccc2N=C1c1ccccc1 (stereo unspecified)	59.6%	4.38% (active)	110	–	73.4%	–	101%	51.4%	86.6%	70.5%
CSc1nc2[nH]ncc2c(=O)[nH]1	104%	113%	101	92.6	95.2%	96.2%	96%	109%	92.1%	–
Nc1cc2c(cc1Cl)C(=O)c1ccccc1C2=O	67.7%	72.4%	64.7	72.2	44.5%	35.4%	-82% (active)	89.8%	85.3%	–
CC(=O)NC(O)C(Cl)Cl (stereo unspecified)	99.2%	84.3%	96.7	113	95%	93.6%	90.6%	107%	110%	–
COc1ccc(C2CC(c3ccccc3)=Nc3ccccc3S2)cc1 (stereo unspecified)	99.8%	77.9%	82.5	–	105%	–	111%	103%	106%	98.9%
CC(O)C(F)(F)C(F)(F)C(F)(F)F (stereo unspecified)	119%	111%	–	103	115%	–	96.6%	107%	103%	118%
COc1ccc(-c2csc(NC(=O)Nc3nc(-c4ccc(OC)cc4)cs3)n2)cc1	72.8%	67.5%	–	98.5	81.9%	87.9%	90%	67.4%	83.6%	92.9%
COc1cccc(C(=O)NNC(=O)c2cccc3ccccc23)c1	117%	98.4%	–	115	110%	124%	114%	109%	107%	110%
C=COC(=O)CCOCC(CC)CCCC (stereo unspecified)	96.5%	92.9%	–	108	99.5%	102%	105%	108%	99.9%	106%
NNC(=O)N/N=C1\C(=O)N(c2nccs2)C(=O)C(=O)C1c1nc2ccccc2s1 (stereo unspecified)	103%	–	98.7	106	96.3%	109%	106%	68.9%	105%	90.4%
O=S(=O)(O)c1ccc(O)c(C2CCCCC2)c1	112%	123%	–	105	105%	100%	98.2%	99.3%	101%	112%
CC(=O)NNC(=S)N/C=C/c1c(C)ccc([N+](=O)[O-])c1[N+](=O)[O-]	104%	102%	–	105	96.7%	103%	99.7%	99.6%	89.6%	99.3%
C=CCNC(=S)N/C=C(/C(=O)c1ccccc1)c1ccccc1	109%	102%	–	111	98.2%	110%	101%	109%	91.9%	107%
COC1OC(C(COC(C)=O)OC(C)=O)C(OC(C)=O)C(OC(C)=O)C1OC(C)=O (stereo unspecified)	115%	119%	–	115	113%	–	92%	110%	106%	126%
O=c1nc(Nc2cccc(Cl)c2)oc2cc(Cl)oc(=O)c12	113%	81.6%	–	42.5	66.9%	–	79.8%	87%	66.2%	50.9%

Structure (SMILES)	growth [1]	growth [2]	growth [3] [%]	growth [4] [%]	growth [5]	growth [6]	growth [7]	growth [8]	growth [9]	growth [10]
CCCCNc1ccc(-c2ccc(NCCCC)cc2)cc1	83.1%	46.7%	–	79.7	70%	57.4%	49.5%	70.7%	71.7%	84.1%
Cc1ccc2nc(N)nnc2c1	98.4%	108%	–	–	98.2%	118%	103%	127%	99.2%	127%
Cc1cccc2ccccc12	114%	–	103	111	102%	97.4%	89.8%	101%	97.7%	101%
CCCCCC/C=C\CCCCCCCCCc1cc(O)cc(OC)c1O	26%	7.81% (active)	–	22.7	9.15% (active)	2.68% (active)	-58.3% (active)	-4.96% (active)	27.3%	-43.1% (active)
CC(=O)NNC(=S)/N=C\C(C(=O)c1ccccc1)=C(/O)c1ccccc1	108%	101%	–	97.7	99.2%	108%	101%	102%	103%	89.6%
Cc1ccc(NCN2C(=O)c3ccccc3C2=O)c(C)n1	107%	108%	–	114	105%	106%	116%	105%	97.6%	115%
Cc1ccc(C(C)C)c(OCC(=O)O)c1	121%	108%	–	114	97.5%	101%	103%	88.3%	108%	107%
CCOc1ccncc1[N+](=O)[O-]	108%	100%	–	113	103%	108%	108%	95.2%	106%	114%
S=CN1CCCCC1	106%	101%	–	102	96.7%	96%	97.4%	91.8%	106%	108%
Nc1ncnc2c1ncn2C1OC(CO)C2OC21 (stereo unspecified)	113%	104%	–	103	104%	106%	110%	98.6%	102%	112%
COc1cc(OC)c(NC(=O)C(Sc2nc(C)cc(C)c2C#N)c2ccccc2)cc1Cl (stereo unspecified)	102%	105%	–	73.5	85.9%	–	83.8%	114%	97.1%	106%
CC(C)(C)[Si](C)(C)OCC1OC(n2cnc3c(N)ncnc32)CC1OS(C)(=O)=O (stereo unspecified)	105%	105%	–	102	97.9%	110%	108%	94.7%	104%	102%
Cc1c(Cl)cccc1N=C=S	112%	–	99	91.9	107%	93.9%	90.2%	92.7%	90.6%	130%
CS(=O)(=O)c1ccc(/C=C\C(=O)O)cc1	104%	122%	–	95.7	94.1%	103%	91.8%	99.7%	94.9%	110%
N#C/C(=C\NC(=S)N=Nc1c(O)[nH]c2ccccc12)c1nc2ccccc2s1	113%	101%	–	101	102%	107%	103%	94.9%	101%	87.9%
C1=NCCc2ccccc21	111%	107%	–	104	95%	100%	96.5%	94.8%	94.2%	99%
COc1cccc(N=CNc2cccc(OC)c2)c1	107%	66%	–	105	105%	112%	98.3%	106%	104%	91.9%
Cc1[nH]n(-c2ccccc2)c(=O)c1C=NC(=S)C(N)=S	106%	101%	–	106	100%	98.4%	106%	97.7%	103%	98.9%
CCOC(=N)CC(=O)Nc1cccc(C)c1Cl	107%	122%	–	97.5	101%	97.2%	99.6%	103%	94.9%	89.5%
O=[N+]([O-])c1ccc2[nH]c(=S)n(/C=C(/c3ccc(Cl)cc3Cl)S(=O)(=O)Cc3ccc(Cl)cc3Cl)c2c1	102%	102%	–	109	97%	97.4%	99.6%	86.5%	93.6%	96.2%
CSCC[C@@H]1C(=O)N(C)[C@H](C(C)(C)C)N1C(=O)c1ccccc1	106%	114%	–	111	94.8%	108%	107%	100%	105%	111%
COCC(N)=O	98.4%	91.8%	–	108	103%	102%	96%	116%	105%	108%

Structure (SMILES)	growth [1]	growth [2]	growth [3] [%]	growth [4] [%]	growth [5]	growth [6]	growth [7]	growth [8]	growth [9]	growth [10]
NNC(=O)CCCCl	108%	105%	–	96.6	102%	102%	106%	105%	100%	104%
c1cc(CNCCNCc2ccncc2)ccn1	115%	108%	–	107	104%	104%	105%	93.7%	109%	104%
CC(=O)NCNC(C)=O	118%	112%	–	108	110%	–	91.3%	95.4%	111%	118%
O=S(Cc1ccccc1)/C(=C/NC(=S)Nc1ccccc1)c1ccccc1 (stereo unspecified)	104%	106%	–	116	99.2%	114%	99.7%	98%	98.5%	108%
c1ccc(Oc2c3ccccc3nc3ccccc23)cc1	8.05% (active)	8.65% (active)	–	25.4	22.7%	-39.1% (active)	-19.6% (active)	56.7%	-13.2% (active)	31.2%
CC(=O)Nc1ccc(/C=C2\SC(=S)N(/C=C(\C(C)=O)C(N)=O)C2=O)cc1	106%	–	87.8	93	96.2%	93.6%	92.5%	87.8%	81%	98.9%
Cc1nc(C)c(C(=O)O)cc1C(=O)O	–	99.6%	105	117	116%	118%	95%	111%	114%	108%
CC(=O)OCC1OC(n2cnc3c(=S)nc(N)[nH]c32)C(OC(C)=O)C1OC(C)=O (stereo unspecified)	53.1%	–	84.4	–	76.8%	40%	85.7%	–	37.6%	63.5%
C=CCOc1ccc(Cl)cc1Cl	–	5.12% (active)	113	132	104%	98.2%	96.8%	115%	101%	91.5%
CC(=O)C1C(=O)C(=O)N(c2ccc(Cl)c(Cl)c2)C1=O (stereo unspecified)	–	108%	92.4	110	99.8%	96.7%	99.5%	109%	93.7%	101%
Clc1ccc(C(SCc2ccccc2)SCc2ccccc2)cc1	–	92.7%	75.8	88	91%	102%	97.2%	88.2%	88.2%	99.9%
CCOC(=O)/C(C#N)=C\c1c[nH]c2ccccc12	111%	–	116	–	101%	107%	103%	105%	97.1%	80.9%
C/C(O)=C(/C=N\C(=S)Nc1ccc(S(=O)(=O)Nc2nccs2)cc1)C(=O)Nc1ccccc1C	–	93.7%	108	97.7	88.8%	104%	95.9%	109%	100%	87%
Oc1cc(O)c2c(c1)O[C@H](c1ccc(O)c(O)c1)[C@@H](O)C2	–	104%	103	113	–	97.8%	111%	101%	112%	98.4%
COc1ccc2c(ccc[n+]2C)c1	126%	–	110	136	125%	114%	101%	98.2%	108%	101%
Cc1cccc(C)c1NC(=S)/N=C\c1c(O)[nH]c(=O)[nH]c1=O	111%	–	–	108	98%	97.9%	112%	81.8%	98.4%	96.6%
O=S(Cc1ccccc1)/C(=C/NC(=S)Nc1cc(Cl)ccc1Cl)c1ccccc1 (stereo unspecified)	106%	–	–	103	93.1%	103%	115%	99.5%	96.8%	100%
C(=C\c1ccncc1)/c1ccncc1	145%	–	87.1	–	146%	107%	104%	108%	105%	110%
CCCCn1cnc2c(=O)[nH]cnc21	–	97.7%	158	118	110%	100%	104%	121%	103%	98.4%
Cn1c(=O)c2nc3c(=O)n(C)c(=O)n(C)c3nc2n(C)c1=O	117%	–	120	–	108%	107%	91.7%	–	97%	109%
CCOC(=O)C(COS(C)(=O)=O)(COS(C)(=O)=O)C(=O)OCC	–	101%	122	112	99%	111%	112%	105%	104%	109%
COc1ccc(Br)c2c1C(=O)CC2	127%	–	113	–	91.3%	111%	106%	119%	110%	106%
